# This is part of a sample that, as a whole, favours compounds with a hit. Of some 79,000 tested, about 15% had one in any assay. A number with no mark means an inactive call. Activity calls are given as the source filed them. Cut-off read from the data, not from the text of the source: active = growth inhibition above about 70%; inactive = the rest.
# Assay: NCI Yeast Anticancer Drug Screen. Data for the rad50 strain (AID 155);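 note: 0% = growth of vehicle-only cultures of the same strain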
# Settings: S. cerevisiae rad50 strain growth inhibition; at 5.0 µM (retest, dose inferred, filed as 0.5); active compounds read high
# In short: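 Relative growth inhibition (compound vs vehicle) was measured in yeast with a defined repair-gene alteration.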
row,Compound,growth inhibition
1,COc1cc(C(c2cc3c(cc2O)OCO3)N2CCN(C(c3cc(OC)c(OC)c(OC)c3)c3cc4c(cc3O)OCO4)CC2)cc(OC)c1OC (configuration not stated),-2%
2,Cc1cc(N)c(C)c2c1[nH]c1ccc(Br)cc12,1%
3,COc1ccc(C2c3cc4c(cc3OC(O)(CO)C2C(=O)O)OCO4)cc1 (configuration not stated) (tested in a mixture with another compound),-6%
4,CCCCCC(/C=N/Nc1nc(C)cc(=O)[nH]1)=C\c1ccccc1,9%
5,O=C1/C(=C/c2ccc([N+](=O)[O-])cc2)CNC/C1=C\c1ccc([N+](=O)[O-])cc1,74% (active)
6,CC(c1ccc2cccc(F)c2c1)c1ccccc1C(=O)O (configuration not stated),3%
7,CN(NC(=O)CC(=O)NN(C)C(=S)c1ccccc1)C(=S)c1ccccc1,76% (active)
8,O=c1nc(N2CCCC2)nc(N2CCCC2)s1,-16%
9,CC(=O)SC1C(=O)N(C)C(SC(C)=O)C(=O)N1C (configuration not stated),-5%
10,CCN(CC)CC(O)c1ccnc2c(O)cccc12 (configuration not stated),3%
11,CC1=NN(c2ccccc2)C(=O)C1N=Nc1cc(Cl)cc(S(=O)(=O)O)c1O (configuration not stated),59%
12,O=C(O)CC(NC(=O)CP(=O)(O)O)C(=O)O.[NH-]C1CCCCC1[NH-].[Pt+2] (configuration not stated),30%
13,COc1ccc(-c2nc3c(C(=O)NCCN(C)C)cccc3c3ccccc23)cc1,14%
14,C[C@]12CCC(=O)C=C1CC[C@@H]1[C@@H]2[C@@H](O)C[C@@]2(C)[C@H]1CC[C@]2(O)C(=O)COC(=O)CCC1CCCC1,83% (active)
15,O=C1C=CC(=O)N1c1cccc([N+](=O)[O-])c1,78% (active)
16,CC(=O)O/C=C1\c2ccccc2CCC1c1ccc2ccccc2c1 (configuration not stated),7%

row,Compound,growth inhibition
1,CCOc1ccccc1NC1=C(Cl)C(=O)c2ccccc2C1=O,99% (active)
2,CCc1cccc(C)c1N1C(=O)C(=O)C(c2nc3ccccc3o2)/C(=N\NS(=O)(=O)c2ccc(C)cc2)C1=O (configuration not stated),7%
3,O=C(CC(=O)c1ccccc1)CC(=O)c1cccc(Cl)c1,-1%
4,CC(O)c1c2ccccc2cc2ccccc12 (configuration not stated),-17%
5,CCCCCCCCCCCCCCCCC#N,-6%
6,O=C1/C(=C/c2cccc(Br)c2)CCc2ccccc21,1%
7,CC1(C)c2ccccc2Cc2cc3ccccc3nc21,0%
8,CN(C)Cc1ccc2[nH]c3c(c2c1)CCCC3,4%
9,C=C1C(=O)O[C@@H]2C[C@@]3(C)CCC[C@H](C)C3=C[C@H]12,11%
10,O=C1C=CC(=O)c2c1cc1ccccc1c2O,19%
11,Cc1c(CNc2ccc(Cl)c(Cl)c2Cl)cnc2nc(N)nc(N)c12,40%
12,O=C(O)C1(Cc2ccc3c(c2)CCC3)Cc2cc3c(cc2C1)CCC3,2%
13,O=C(c1ccc(O)c(Br)c1)c1cc(Br)ccc1O,66%
14,Oc1cc(F)cc2cccnc12,43%
15,C/C(=N\OC(=O)c1ccccc1)[N+](=O)[O-],-50%
16,O=C(c1ccccc1)C(Br)CCCC(Br)C(=O)c1ccccc1 (configuration not stated),30%
